Experimental data as given in PubChem BioAssay.
A number with no mark means an inactive call. The source made the active and inactive calls.

Experiment: osmotic lysis modulators in infected erythrocytes, primary screen, PSAC antagonist project, cell-based, P. falciparum Indochina, OD700, 3 h (AID 1156)
Conditions: higher = more signal, called active from +8 up or from −8 down

In order of falling z-score:
1. C=CC[C@]1(C(=O)NCCCOC)N=C(c2ccc(OCCCO)cc2)O[C@H]1c1ccccc1  0.932
2. COC(=O)[C@@]1(Cc2ccc(F)cc2)[C@H]2c3cc(C(=O)N(C)C)n(CCn4cc([N+](=O)[O-])nc4C)c3C[C@H]2CN1C(=O)c1ccccc1  0.0718
3. CC(C)C[C@@H]1NC(=O)[C@@]23C(=O)N[C@@H](Cc4ccccc4)C2[C@H](C)[C@@]2(C)O[C@H]2C3/C=C/C/C=C\CNC(=O)[C@@H](CC(C)C)NC1=O (stereo not given in full)  0.0094
4. COCCOC(=O)N1C(=O)[C@@]2(c3cc(C#CC4=CCCCC4)ccc31)[C@H](c1ccccc1OCCO)N1[C@H](c3ccccc3)[C@H](c3ccccc3)OC(=O)[C@H]1[C@@H]2C(N)=O  -0.714

Experiment: PSAC antagonists in infected red cells, primary screen, cell-based, P. falciparum Indochina, OD700, 18 h (AID 1157)
Conditions: P. falciparum Indochina infected erythrocytes, osmotic lysis OD700, 18 h; higher = more signal, called active from +8 up or from −8 down

In order of falling z-score:
1. COc1ccc([Si](C)(C)[C@H]2[C@H](CCO)O[C@@]3(C(=O)N(Cc4ccc(N5CCOC5=O)cc4)c4ccccc43)[C@@H]2C)cc1  6.38
2. CN1C(=O)[C@]2(CCC(=O)OC(C)(C)C)N=C(c3ccc(OCCCO)cc3)O[C@@H]2c2ccccc21  2.68
3. CN(C)C(=O)[C@@]1(CCS(=O)(=O)c2ccccc2)N=C(c2ccc(OCCCO)cc2)O[C@H]1c1ccccc1N=[N+]=[N-]  2.09
4. [N-]=[N+]=NCc1ccccc1C[C@]1(C(=O)N2CCCCC2)N=C(c2ccc(OCCCO)cc2)O[C@H]1c1ccccc1  2.04
5. O=C(NCCO)C1=C[C@H](Oc2ccccc2I)[C@@H](O)[C@H](NCc2ccc(F)cc2)C1  1.11
6. CO[C@H]1O[C@H](CO)[C@@H](OC(=O)Nc2ccc3c(c2)OCO3)[C@@H]2OC(=O)[C@@H](Cc3ccccc3)C/C=C/C[C@H](Cc3ccccc3)C(=O)O[C@@H]12  1.09
7. CCCCC(=C=CC[C@H](O)c1ccc(OCCO)cc1)C[C@H](O)c1ccccn1  1.07
8. CCCCC(O)C1C=CC2C(=O)NC(=O)C2N1Nc1ccc(Cl)cc1Cl (stereo not given)  0.998
9. [N-]=[N+]=NCc1ccccc1[C@@H]1OC(c2ccc(OCCCO)cc2)=N[C@]1(Cc1ccccc1)C(=O)NCc1ccccc1  0.983
10. O=C1NC(=O)C2C1C=CC(C(O)c1cccc(O)c1)N2Nc1ccc(Cl)cc1Cl (stereo not given)  0.901
11. COCCOC(=O)N1C(=O)[C@@]2(c3cc(C#CCCO)ccc31)[C@H](C(=O)N1CCN(c3ncccn3)CC1)[C@H]1C(=O)O[C@H](c3ccccc3)[C@H](c3ccccc3)N1[C@@H]2c1ccc(O)cc1  0.684
12. C=CCC(OC(C)=O)[C@@H]1[C@@H](N(Cc2cccc3ccccc23)C(=O)c2cccc3ccccc23)c2cc(OCCCO)ccc2N1C(=O)Cc1ccc2ccccc2c1 (stereo not given in full)  0.334
13. CC(c1ccccc1)C(O)C1C=CC2C(=O)N(c3ccccc3)C(=O)C2N1Nc1ccc(C#N)cc1 (stereo not given)  0.264
14. NCCCC[C@@H]1NC(=O)[C@H]2C[C@@H](C(=O)O)[C@@H](c3cccc(OCCO)c3)N2C1=O  0.253
15. C=CCNC(=O)[C@@H]1[C@H]2C(=O)O[C@H](c3ccccc3)[C@H](c3ccccc3)N2[C@H](c2ccccc2OCCO)[C@@]12C(=O)N(C(=O)OCCOC)c1ccc(C#CCCO)cc12  0.167
16. COc1ccc(CCNC(=O)[C@@]2(Sc3ccc(C)cc3)CC(=O)N(Cc3cc(C(F)(F)F)cc(C(F)(F)F)c3)[C@@H]2c2ccc(CO)cc2)cc1  -0.0392
17. C#CCN(C/C=C/c1ccccc1)[C@H](CO[Si](C)(C)C(C)(C)C)c1ccccc1  -0.161
18. COc1ccc([Si](C)(C)[C@@H]2[C@@H](CC(=O)N(CCO)Cc3ccccc3)O[C@]3(C(=O)N(Cc4ccc(N5CCC5=O)cc4)c4ccccc43)[C@H]2C)cc1  -1.27
19. CC(C)C[C@@H]1NC(=O)C([C@@H](C)OCc2ccccc2)NC(=O)[C@@]23C(=O)N[C@@H](Cc4ccccc4)C2[C@H](C)[C@@]2(C)O[C@H]2C3/C=C/CC/C=C/CNC1=O (stereo not given in full)  -1.61
20. O=C1OCCC=C[C@H]2OC34C=CCN(CCN5CCOCC5)C(=O)[C@H]3N(CCCO)C(=O)[C@@H]4C12 (stereo not given in full)  -1.73

With CN(C)C(=O)[C@]1(Cc2ccccc2CN=[N+]=[N-])N=C(c2ccc(OCCCO)cc2)O[C@@H]1c1ccccc1N=[N+]=[N-] the z-score was 9.81 (active).
